Compounds with a hit are over-represented: about 3.3% of the library has one in this group of screens.
NPSR antagonist: neuropeptide S receptor (human) antagonism, cAMP. CHO-NPSR cells, cAMP TR-FRET, antagonist mode. Potency, µM (top dose mostly 38.3 µM), for inactives: top-dose activity change, negative = inhibition, usual class: inhibitors. 1% of 220,000 active; also: nearly all actives have a fitted effect of over 50% in size
Target sequence (Q6W5P4 whole entry, looked up): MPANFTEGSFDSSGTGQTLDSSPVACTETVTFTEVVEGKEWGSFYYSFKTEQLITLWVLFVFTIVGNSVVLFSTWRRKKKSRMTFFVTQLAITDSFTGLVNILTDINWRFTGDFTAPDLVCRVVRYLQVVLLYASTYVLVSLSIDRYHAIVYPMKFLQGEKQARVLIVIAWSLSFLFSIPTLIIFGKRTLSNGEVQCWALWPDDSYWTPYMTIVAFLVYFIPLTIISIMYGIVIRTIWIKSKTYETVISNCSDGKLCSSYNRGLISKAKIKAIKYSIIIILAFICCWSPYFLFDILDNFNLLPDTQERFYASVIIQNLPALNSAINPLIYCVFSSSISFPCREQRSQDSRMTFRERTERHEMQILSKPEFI
Tau fluor cs: counter-screen for tau fibril formation inhibitors; tau K18 P301L Alexa594 fluorescence, heparin fibrillization; Potency, µM (highest dose often 57.7 µM), for inactives: at the top dose activity change, negative = decrease; 0.93% of 280,000 active; AID 1463; also: nearly all actives have a fitted effect of over 55% in size
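Human K18 P301L tau (15 uM unlabeled plus 0.24 uM Alexa 594-labeled, final) in 100 mM sodium acetate pH 7 was mixed with compound and 20 uM heparin and incubated 6 hr at 37 C.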
Tau fibril ThT: inhibitors of human tau fibril formation, thioflavin T binding | P10636 | recombinant tau K18 P301L (four-repeat tau fragment), heparin-induced fibrillization, ThT fluorescence | Potency, µM (top dose mostly 57.4 µM), inactives show at the top dose activity, negative = inhibition, hits mostly inhibitors | 2.1% of 270,000 active | AID 1460; also: nearly all actives have a fitted effect of over 55% in size
Target sequence (P10636 561-689 P618L limits assumed): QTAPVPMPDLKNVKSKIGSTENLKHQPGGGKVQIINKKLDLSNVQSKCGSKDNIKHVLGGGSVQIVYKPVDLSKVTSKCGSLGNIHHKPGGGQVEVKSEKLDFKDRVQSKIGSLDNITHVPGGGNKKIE
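Heparin-induced (20 uM) aggregation of recombinant human K18 P301L tau, 15 uM unlabeled with 0.24 uM labeled, pH 7 acetate buffer, 6 hr at 37 C with compound. Fibrils quantified by 30 uM ThT fluorescence after 1 hr ambient incubation.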
Luc counter: counter-screen: inhibitors of Kinase-Glo firefly luciferase; Q27757; Kinase-Glo luciferase, ATP luminescence, 8 min; Potency, µM (titrated, usually from 38.3 µM), without a hit: top-dose activity change, negative = inhibition, actives largely listed as inhibitors; 0.28% of 200,000 active; AID 1379; also: nearly all actives have a fitted effect of over 60% in size
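Kinase-Glo luciferase light output from ATP and luciferin was measured with 10 uM ATP, within the enzyme's linear range. Buffer: 50 mM imidazole pH 7.2, 50 mM KCl, 7 mM MgCl2, 0.01% Tween 20, 0.05% BSA; luminescence read after 8 min at ambient temperature.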
Tau FP inhib: tau fibrillization inhibition (FP) | K18 P301L tau heparin fibrillization, Alexa594 FP, 6 h | 0.39% of 280,000 active | Potency, µM (series often up to 57.7 µM), for the others: at the highest dose activity, negative = inhibition, most hits filed as inhibitors | P10636; also: nearly all actives have a fitted effect of over 55% in size
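Human tau K18 […] P301L fragment, 15 uM unlabeled plus 0.24 uM Alexa 594-labeled tau (final), with compound and 20 uM heparin in 100 mM sodium acetate pH 7; 6 hr at 37 C, then Alexa 594 FP read.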
Starred values were filed as active, the others as inactive; [ ] = remark or other dose. Calls follow the shape of the dose curve; as a rule, active = well fitted curve in the direction sought with a large enough effect; inconclusive = small, poorly fitted or top-dose-only effect, or another doubt; inactive = no such curve, though single readings can be large; an effect the other way counts as inactive or inconclusive. % is scaled to controls: 0 for no effect and ±100 for the full control effect; potency is read from the fitted curve at half-maximal effect.

How did O=C(NCc1ccccc1F)C(=O)NCC(c1ccco1)S(=O)(=O)c1ccccc1 (stereo not drawn) do in these assays?
Tau fluor cs: -7.5%; Tau fibril ThT: -1.8%; Tau FP inhib: -1.8%

Results for Cc1cccnc1Nc1nc(-c2ccc(O)c(O)c2)cs1 ?
NPSR antagonist: -21.8%[46.1 µM]; Tau fluor cs: 12.6µM*[quencher]; Tau fibril ThT: 7.94µM*; Luc counter: -3.0%; Tau FP inhib: -1.8%

What do the screens show for `O=C(Nc1ccc([N+](=O)[O-])cc1)Nc1ccc(N2CCOCC2)c2nonc12`?
NPSR antagonist: -38.3%; Tau fluor cs: inconclusive; Tau fibril ThT: 0.891µM*; Tau FP inhib: -3.7%

What do the screens show for `CSc1ncc(C(=O)NCc2cccc(Br)c2)c(-c2ccccc2)n1`?
Tau fluor cs: 7.5%; Tau fibril ThT: 10.3%; Tau FP inhib: 1.3%

What do the screens show for `OC[C@@H]1[C@@H](c2ccccc2)C(c2ccccc2)=NN1c1ccccc1`?
Tau fluor cs: 12.6µM*[quencher]; Tau fibril ThT: inconclusive; Luc counter: 1.1%[39.9 µM]; Tau FP inhib: inconclusive

What do the screens show for `COc1cc2c(cc1OC)CN(c1ccc([N+](=O)[O-])cc1Cl)CC2`?
NPSR antagonist: -32.0%; Tau fluor cs: inconclusive; Tau fibril ThT: 7.08µM*; Luc counter: 27.1%; Tau FP inhib: 0.2%

Results for Cn1c(=O)n(C)c2cc(N3CCOCC3)c(NS(=O)(=O)c3ccc(Cl)cc3)cc21 ?
Tau fluor cs: -15.2%; Tau fibril ThT: -11.1%; Tau FP inhib: -3.6%

What do the screens show for `CC(C)S(=O)(=O)c1csc(NC(=O)Nc2cc(Cl)ccc2Cl)c1Cl`?
NPSR antagonist: inconclusive; Tau fluor cs: inconclusive; Tau fibril ThT: 1.8%; Tau FP inhib: 22.4µM*

Results for O=C(CO/N=C/c1cccc([N+](=O)[O-])c1)Nc1ccc2ccccc2c1 ?
NPSR antagonist: 0.7%[46.1 µM]; Tau fluor cs: 12.6µM*[quencher]; Tau fibril ThT: inconclusive; Luc counter: 0.4%; Tau FP inhib: -5.5%

Results for CCOC(=O)/C(C#N)=C1\C(=O)N(Cc2ccccc2)c2ccccc21 ?
NPSR antagonist: inconclusive; Tau fluor cs: inconclusive; Tau fibril ThT: 35.5µM*; Tau FP inhib: inconclusive

How did N#C/C(=C\Nc1ccccc1O)c1nc2ccccc2o1 do in these assays?
NPSR antagonist: inconclusive; Tau fluor cs: 17.8µM*[quencher]; Tau fibril ThT: inconclusive; Luc counter: -1.8%; Tau FP inhib: inconclusive

What do the screens show for `COc1cc(NC(=O)Nc2cccc(Cl)c2)c(OC)cc1NC(=O)CN1CCCCC1`?
NPSR antagonist: -22.4%[46.1 µM]; Tau fluor cs: 8.91µM*[quencher]; Tau fibril ThT: inconclusive; Luc counter: -2.0%; Tau FP inhib: inconclusive

Results for CCOc1cc(/C=C2\SC(=S)N(Nc3ccccc3)C2=O)ccc1O ?
NPSR antagonist: inconclusive; Tau fluor cs: 12.6µM*[quencher]; Tau fibril ThT: 11.2µM*; Luc counter: -9.4%; Tau FP inhib: 1.4%

How did Cc1nc(-c2ccccc2)sc1C(=O)/C=C/c1ccc(Cl)cc1 do in these assays?
NPSR antagonist: -5.6%[46.1 µM]; Tau fluor cs: 3.7%; Tau fibril ThT: inconclusive; Luc counter: -0.5%; Tau FP inhib: 2.6%

How did Cc1nnsc1C(=O)N/N=C/c1ccccc1 do in these assays?
NPSR antagonist: 4.0%; Tau fluor cs: 4.7%; Tau fibril ThT: 3.4%; Luc counter: -5.1%; Tau FP inhib: -0.4%

What do the screens show for `O=C1c2ccccc2C(=O)N1Nc1ccccc1`?
NPSR antagonist: -10.6%[46.1 µM]; Tau fluor cs: -1.7%; Tau fibril ThT: 2.6%; Luc counter: -6.5%; Tau FP inhib: -9.1%

How did CCOC(=O)C1(C)C=C(Nc2ccc(OC)cc2)C(=O)N1c1ccc(OC)cc1 (stereo not drawn) do in these assays?
NPSR antagonist: 12.8%; Tau fluor cs: -0.7%; Tau fibril ThT: 4.2%; Luc counter: -1.0%; Tau FP inhib: 2.4%

What do the screens show for `COc1ccc(CN2COc3ccc4c(-c5ccccc5)cc(=O)oc4c3C2)cc1OC`?
Tau fluor cs: -9.2%; Tau fibril ThT: -17.9%; Tau FP inhib: 7.9%

How did COCCCNC(=O)c1ccc(-n2c(-c3ccccc3)cc3c2CCCCC3)cc1 do in these assays?
Tau fluor cs: inconclusive; Tau fibril ThT: -5.0%; Tau FP inhib: 17.8µM*

Results for COc1cccc(NC(=O)CSC2=Nc3ccccc3N=C(c3ccc(F)cc3)C2)c1 ?
Tau fluor cs: inconclusive; Tau fibril ThT: -4.2%; Tau FP inhib: -17.9%

Results for O=C(Nc1ccc(S(=O)(=O)Nc2ccccc2)cc1)N1CCCC1 ?
Tau fluor cs: -6.8%; Tau fibril ThT: -1.0%; Tau FP inhib: 3.7%

What do the screens show for `CCOC(=O)c1c(C)[nH]c(CCC(=O)NCc2ccccc2C)c1C`?
Tau fluor cs: -0.4%; Tau fibril ThT: -0.3%; Tau FP inhib: 10.7%

Results for Cc1cccc(C2=NN(c3ccc(Br)cc3)[C@@H](C(=O)N3CCOC3=O)[C@@H]2c2ccc(F)cc2)c1 ?
NPSR antagonist: -14.1%; Tau fluor cs: inconclusive; Tau fibril ThT: -18.3%; Luc counter: 2.7%[39.9 µM]; Tau FP inhib: -2.3%

Results for NC1=NC[C@@H](Cc2ccc(O)cc2)N1CCCCC1CCCCC1 ?
NPSR antagonist: 5.01µM*; Tau fluor cs: -3.4%; Tau fibril ThT: -4.3%; Tau FP inhib: 5.7%

Results for Cc1nc(N)sc1-c1csc(NCc2ccccc2)n1 ?
NPSR antagonist: -11.6%[46.1 µM]; Tau fluor cs: inconclusive; Tau fibril ThT: 20µM*; Luc counter: -3.7%; Tau FP inhib: inconclusive

What do the screens show for `O=C(/C=C/Nc1ccccc1F)c1ccc(Br)cc1`?
NPSR antagonist: 9.5%; Tau fluor cs: 0.5%; Tau fibril ThT: inconclusive; Luc counter: -10.6%; Tau FP inhib: -15.2%

How did Cc1ccc(CNC(=O)c2cc(=O)c3cc(C)cc(C)c3o2)cc1 do in these assays?
Tau fluor cs: -18.4%; Tau fibril ThT: -10.9%; Tau FP inhib: inconclusive

How did C1=C(CCNc2ncnc3c2[nH]c2ccccc23)CCCC1 do in these assays?
NPSR antagonist: -28.9%; Tau fluor cs: 15.8µM*[quencher]; Tau fibril ThT: inconclusive; Luc counter: 0.6%; Tau FP inhib: -4.6%

Results for CC(=O)N1CCN(C(=S)c2ccc(N(C)C)cc2)CC1 ?
NPSR antagonist: -11.3%[46.1 µM]; Tau fluor cs: -2.2%; Tau fibril ThT: -0.3%; Luc counter: -2.2%; Tau FP inhib: -6.2%

How did CCOC(=O)CCN1C(=O)[C@H]2[C@H]3[C@H](O)[C@H](O)C/C(=N/OCC(C)C)[C@H]3CC[C@@H]2C1=O do in these assays?
Tau fluor cs: -15.5%[11.6 µM]; Tau fibril ThT: -13.4%[11.5 µM]; Tau FP inhib: 3.0%[11.6 µM]

How did CCOc1ccc(C(=O)NCC(c2ccco2)S(=O)(=O)c2cccs2)cc1 (stereo not drawn) do in these assays?
Tau fluor cs: -5.2%; Tau fibril ThT: -4.7%; Tau FP inhib: -4.4%

What do the screens show for `Nc1n[nH]c(C2CC2)c1N=Nc1ccc(Cl)c(Cl)c1`?
NPSR antagonist: -16.1%; Tau fluor cs: 12.6µM*[quencher]; Tau fibril ThT: 12.6µM*; Tau FP inhib: inconclusive

Bioassay records: PubChem BioAssay, National Center for Advancing Translational Sciences (NCATS)
